# LDHA block – LDHA (human) enzyme inhibition; hit rate 0.15% among 480,000; purified LDHA, NADH/diaphorase-resazurin fluorescence; hits give low values; activity change, % (values are at about 110 or 230 µM); P00338; in the data active means activity change below about -30%; inconclusive means mostly about -25% to -30%;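 further: plate controls were DMSO wells for no effect and wells without enzyme for full effect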
#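 Remaining NADH was detected by diaphorase (0.133 mg/mL) converting 37 µM resazurin to fluorescent resorufin, read at 0 and 20 minutes. The preceding 5-minute room-temperature reaction used 2 nM LDHA, 0.2 mM sodium pyruvate and 0.06 mM NADH at pH 7.4.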
# IDH1 R132H inh – blocks human mutant IDH1 R132H enzyme; O75874; IDH1-R132H enzyme, NADPH consumption, diaphorase/resazurin fluorescence; Potency, µM (top dose mostly 76.6 µM), for the others: top-dose activity change, negative = inhibition, usual class: inhibitors; hit rate 0.093% among 390,000; AID 602179; active means well fitted inhibition curve with a large enough effect; inconclusive means small, poorly fitted or top-dose-only effect; inactive means no such curve, though single readings can be large or run the other way; further: potency means the concentration at half of the fitted maximal effect; on the % scale 0 is the no-effect control and ±100 the full control effect; nearly all actives have a fitted effect of over 65% in size
#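 IDH1-R132H (0.5 ug/mL dispensed) in pH 7.5 Tris buffer was preincubated 30 min with compound, then given a substrate mix of 0.016 mM NADPH and 2 mM alpha-KG for 80 min at room temperature; remaining NADPH was read by diaphorase/resazurin fluorescence.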
# Menin MLL FP TR – displaces Texas Red mutant MLL peptide from human menin. Menin + Texas Red MLL mutant peptide, fluorescence polarization. hit rate 0.23% among 270,000. O00255. Potency, µM (top dose mostly 61.6 µM), for the others: top-dose FP activity change, negative = inhibition, most hits filed as inhibitors; active means well fitted inhibition curve with a large enough effect in the polarisation, with a control signal flat, not every such curve was filed as active; inconclusive means small, poorly fitted or top-dose-only effect, or effect the other way, or a change in a side signal; inactive means no such curve, though single readings can be large or run the other way; the % refers to the polarisation; further: potency means the concentration at half of the fitted maximal effect; % of control where 0% means no effect
# Target sequence (O00255 whole entry, looked up): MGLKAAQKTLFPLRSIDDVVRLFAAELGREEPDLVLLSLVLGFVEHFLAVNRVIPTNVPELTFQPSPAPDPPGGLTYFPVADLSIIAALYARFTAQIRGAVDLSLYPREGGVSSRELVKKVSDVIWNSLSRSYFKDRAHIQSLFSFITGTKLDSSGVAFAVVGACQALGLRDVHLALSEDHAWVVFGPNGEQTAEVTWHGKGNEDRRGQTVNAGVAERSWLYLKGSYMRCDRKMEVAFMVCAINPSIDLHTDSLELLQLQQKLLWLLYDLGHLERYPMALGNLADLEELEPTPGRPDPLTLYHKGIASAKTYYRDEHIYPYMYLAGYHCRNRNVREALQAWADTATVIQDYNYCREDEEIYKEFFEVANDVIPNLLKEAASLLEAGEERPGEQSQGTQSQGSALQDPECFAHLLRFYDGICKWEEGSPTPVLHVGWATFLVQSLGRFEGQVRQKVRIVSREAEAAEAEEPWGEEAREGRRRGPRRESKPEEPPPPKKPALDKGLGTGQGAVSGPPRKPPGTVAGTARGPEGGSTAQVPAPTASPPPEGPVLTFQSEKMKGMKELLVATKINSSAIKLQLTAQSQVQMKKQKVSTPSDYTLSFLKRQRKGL
# Menin-MLL FL inh – displaces fluorescein MLL peptide from human menin | Fluorescence polarization, fluorescein-MLL peptide displacement from menin | FP activity change, % at 61.4 µM | 290,000 tested, under 10 active | AID 1766; active means well fitted curve in the direction sought with a large enough effect in the polarisation, not every such curve was filed as active; inconclusive means small, poorly fitted or top-dose-only effect, or effect the other way, or a change in a side signal; inactive means no such curve, though single readings can be large or run the other way; the % refers to the polarisation; further: % of control where 0% means no effect
# CXXC DNA block – inhibitors of human MLL CXXC domain-DNA interaction; Q03164; MLL-CXXC / FITC-HOXA9 DNA fluorescence polarization; Potency, µM (highest dose often 115 µM), inactives show top-dose activity change, negative = inhibition, most hits filed as inhibitors; hit rate 0.037% among 290,000; AID 2662; active means well fitted inhibition curve with a large enough effect in the polarisation, with a control signal flat, not every such curve was filed as active; inconclusive means small, poorly fitted or top-dose-only effect, or effect the other way, or a change in a side signal; inactive means no such curve, though single readings can be large or run the other way; the % refers to the polarisation; further: potency means the concentration at half of the fitted maximal effect
#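 Steps: dispense CXXC domain solution (7 uM) → pin compounds or unlabeled HOX-A9 DNA control → 5 min ambient → add FLSN-HOX-A9 solution (50 nM) → spin → 30 min ambient → fluorescence polarization. Tris pH 7.5/NaCl/DTT/BSA buffer.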
# Akt phos inh – inhibitors of Akt phosphorylation; Neuro2A IGF-stimulated pAkt S473 HTRF, 20 min; hits give low values; activity change, % for hits at 50 µM; hit rate 0.32% among 360,000; in the data active means activity change below about -80%; inconclusive means mostly about -51% to -80%; further: on the % scale 0 is the no-effect control and ±100 the full control effect
#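 Neuro2A cells in DMEM with 0.5% FBS, overnight at 37 deg C, given compound at single 50 µM final, then IGF (6 nM final) for 20 min at 37 deg C. Lysed; phospho-Akt Ser473 by HTRF after 24 h, 665/615 ratio.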
# * = called active by the depositor; i = inactive; ? = inconclusive; . = no result given. Most compounds without a hit are left out; they make up all but 0.54% or so of the library.
SMILES,LDHA block,IDH1 R132H inh,Menin MLL FP TR,Menin-MLL FL inh,CXXC DNA block,Akt phos inh
COc1cc(/C=C2/SC(=S)NC2=O)ccc1OS(=O)(=O)c1ccc(C)cc1,-34*,?,?,21,8%,i
COCC(=O)N1CCN(c2oc(-c3ccc(C)cc3)nc2S(=O)(=O)c2ccc(F)cc2)CC1,-36*,.,.,.,.,.
N#C/C(=C\c1ccc(O)c(O)c1)C(=O)c1ccc(O)c(O)c1,-90*,-9%,2%,?,-4%,i
Cc1ccc(NC(=O)/C(=C/c2ccco2)c2ccccc2)c(C)c1,-1,3%,-9%,0,-15%,-129%*
COc1ccc(Cc2nnc(Nc3ccc(C)cc3C)[nH]c2=O)cc1,-17,-4%,13%,-1,0%,-122%*
CC1C[N+](=C2C=C(N3CCOCC3)CC(C)(C)C2)CC(C)O1 (configuration not stated),-57*,12%,.,6,-6%,i
CCOC(=O)C1=C(O)/C(=C/c2ccc(OCC(=O)O)c(OCC)c2)SC1=Nc1ccc(C)cc1,-1,?,-1%,15,-22%,i
Cc1ccc(-c2nc(CNS(=O)(=O)c3ccc(C)cc3)c(C)o2)cc1,1,.,.,.,.,.
O=C(Nc1nn(Cc2ccccc2F)cc1Cl)c1nc2ncccn2n1,5,.,.,.,.,.
COc1ccc(N(C(=O)Cc2cccs2)C(C(=O)NC2CCCC2)c2ccncc2)cc1OC (configuration not stated),5,25%,-10%,3,9%,i
CC(C)c1ccc(/C=N/n2nnnc2Nc2ccccc2)cc1,-3,2%,12%,0,16%,i
CC(=O)OCCNc1cc(N2CCN(C)CC2)c2noc3c2c1C(=O)c1ccccc1-3,9,-2%,?,?,?,i
Cc1ccccc1CN(C)CCc1ccccn1,-32*,-8%,0%,-1,6%,i
CCCCNc1c(-c2cccc(-c3ccc(OC)cc3)c2)nc2cc(C)ccn12,0,-4%,.,.,.,i
COc1ccc(CCC(=O)Nc2cc(Cl)ccc2N2CCN(C)CC2)cc1,-6,-2%,-2%,0,-15%,-107%*
O=C1CCCC2=C1C(c1ccc(F)cc1F)Nc1nonc1N2 (configuration not stated),-33*,.,.,.,.,.
CC(C)C(=O)Nc1ccc(NC(=O)c2ccc3c(c2)OCO3)cc1,0,-4%,?,3,2%,i
COc1ccc2nc(N3CCC(C)CC3)c(C#N)cc2c1,17,4%,9%,?,3%,-103%*
Cc1ccc(NC(=O)CN(C)c2ccc(S(=O)(=O)N3CCN(C)CC3)cn2)cc1,-5,0%,0%,0,-9%,-102%*
COc1ccc(-c2nnc3n2N=C(C)CS3)cc1,-3,1%,11%,3,-4%,-84%*
O=C(CSc1nnc(-c2ccncc2)o1)Oc1ccccc1,-2,-6%,-12%,0,-4%,-92%*
Cc1cccc(C)c1NC(=O)CSc1nc(C)c(CC(=O)c2ccc(Br)cc2)c(C)c1C#N,-2,2%,-23%,0,?,-102%*
CCOC(=O)C1=C(C)NC(=O)NC1c1cc(Br)c(O)c(OC)c1 (configuration not stated),1,0%,16%,2,4%,-120%*
COc1ccc(C(=O)N2CCN(C3CCN(Cc4ccccc4)CC3)CC2)cc1OC,-40*,-1%,-5%,-6,-10%,i
Cc1nnc(SCC(=O)N(C)CCOc2ccc(Br)cc2)n1C,1,.,.,.,.,.
SMILES,LDHA block,IDH1 R132H inh,Menin MLL FP TR,Menin-MLL FL inh,CXXC DNA block,Akt phos inh
Brc1cccc[n+]1CCC[n+]1ccccc1Br,-65*,.,.,.,.,.
O=C(NCc1ccccn1)C1CC(c2ccc(F)cc2)=NO1 (configuration not stated),1,4%,5%,1,38%,-112%*
COc1cc(NC(=O)CN(c2cc(C)cc(C)c2)S(=O)(=O)c2c(C)[nH]c(=O)[nH]c2=O)cc(OC)c1,-2,12%,.,.,-1%,i
CSC1=N/C(=C\C=C\c2ccco2)C(=O)S1,-23,.,.,.,.,.
CCOc1ccc2nc(S(=O)(=O)NC(=O)C3(C)CCN3C(=O)c3cc(C)n(C)n3)sc2c1 (configuration not stated),-67*,.,.,.,.,i
CC1(C(=O)NCc2ccc(Cl)cc2)Cn2c(ccc2-c2ccco2)C(=O)N1C1CC1 (configuration not stated),-5,.,.,.,.,.
Cc1ccc(-c2nonc2NC(=O)c2ccccc2)cc1,1,.,.,.,.,.
CNC(=O)CNc1nc(-c2ccsc2)nc2ccccc12,8,.,.,.,.,.
N#Cc1nc(COc2ccc(Br)cc2)oc1NCCCN1CCOCC1,-9,.,.,.,.,.
CCCCC(=O)N/N=C/c1ccc(-c2ccc([N+](=O)[O-])cc2)o1,-14,6%,?,11,-6%,i
CCC(=O)Nc1ccc(-c2csc(NC)n2)cc1,2,.,.,.,.,.
CC(C)CNc1ncnc2c1sc1nc(C(C)C)c3c(c12)CC(C)(C)OC3,12,.,.,.,.,.
Cc1cnc(NC(=O)c2nn(CC(C)C)c(=O)c3ccccc23)s1,-7,.,.,.,.,.
CN1/C(=C\C=N\O)C(C)(C)c2ccccc21,10,0%,-12%,3,9%,i
C=CCOc1ccc(CNn2cn[nH]c2=S)cc1OCC,2,1%,-11%,2,-1%,-82%*
N#Cc1cccc(/C=C/C(=O)c2ccsc2)c1,9,.,.,.,.,.
Cc1csc(NC(=O)c2ccccc2O)n1,5,12%,1%,1,2%,-99%*
CCOC(=O)C[n+]1c(C)ccc2c1CCC2,-1,2%,7%,4,-5%,-109%*
CCn1c2ccccc2c2cc(CN3CCN(S(=O)(=O)Cc4ccccc4)CC3)ccc21,-30*,5%,-5%,.,8%,i
CCC(C)NC(=O)Cc1ccc(S(=O)(=O)N2CCCCC2)cc1 (configuration not stated),-13,.,.,.,.,.
CCCCC(CC)C(=O)NCCCCCCCCNC(=O)C(CC)CCCC (configuration not stated),1,.,.,.,.,.
O=C(NC(O)C(=O)c1ccc(Cl)cc1)c1ccc(Br)cc1 (configuration not stated),-1,.,.,.,.,.
Cn1c(NC(=O)c2ccc(Br)cc2)cc(=O)n(C)c1=O,2,.,.,.,.,.

# Screening data (PubChem)
